# The list is not random: actives were taken first. Their share in the collection is about 11%.
# HEK cytotox: cytotoxic compounds in HEK 293 cells; Potency, µM (series often up to 115 µM), hits mostly inhibitors; HEK 293 viability, ATP luminescence (CellTiter-Glo), 48-72 h; hit rate 6.6% among 94,000; note: nearly all actives have a fitted effect of over 60% in size
#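 Pintool-delivered compounds were incubated with HEK 293 cells (250 cells/well) at 37 degree Celsius for 48 or 72 hr. ATP-dependent luminescence (CellTiter-Glo) then reported remaining viable cells.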
# Luciferase inh: blocks purified firefly luciferase enzyme activity; P08659; purified P. pyralis luciferase, luminescence, biochemical; Potency, µM (doses to about 115 µM), most hits filed as inhibitors; hit rate 2.5% among 76,000; AID 1347043; note: nearly all actives have a fitted effect of over 65% in size
#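 Cell-free enzyme assay, 10nM P. pyralis luciferase, luciferin and ATP each at 10uM. Inhibition profiled over a 6-point titration, read as luminescence.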
# 3T3 cytotox: NIH 3T3 cell cytotoxicity; hit rate 4.3% among 94,000; NIH 3T3 viability, CellTiter-Glo ATP luminescence, 48-72 h; Potency, µM (doses to about 96.7 µM), hits mostly inhibitors; note: nearly all actives have a fitted effect of over 55% in size
#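 Mouse fibroblast NIH 3T3 cells, 400 per well, received compound via pintool and were incubated for 48 or 72 hr prior to CellTiter-Glo ATP luminescence measurement.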
# hNpr1 antagonist: blocks ANP-stimulated signaling of human Npr1 receptor | Potency, µM (top dose mostly 46.3 µM), most hits filed as inhibitors | HEK293 hNpr1 GloSensor cGMP, ANP-stimulated luminescence | hit rate 1.6% among 76,000; calls by dose curve; note: nearly all actives have a fitted effect of over 60% in size
# Target sequence (P16066 whole entry, looked up): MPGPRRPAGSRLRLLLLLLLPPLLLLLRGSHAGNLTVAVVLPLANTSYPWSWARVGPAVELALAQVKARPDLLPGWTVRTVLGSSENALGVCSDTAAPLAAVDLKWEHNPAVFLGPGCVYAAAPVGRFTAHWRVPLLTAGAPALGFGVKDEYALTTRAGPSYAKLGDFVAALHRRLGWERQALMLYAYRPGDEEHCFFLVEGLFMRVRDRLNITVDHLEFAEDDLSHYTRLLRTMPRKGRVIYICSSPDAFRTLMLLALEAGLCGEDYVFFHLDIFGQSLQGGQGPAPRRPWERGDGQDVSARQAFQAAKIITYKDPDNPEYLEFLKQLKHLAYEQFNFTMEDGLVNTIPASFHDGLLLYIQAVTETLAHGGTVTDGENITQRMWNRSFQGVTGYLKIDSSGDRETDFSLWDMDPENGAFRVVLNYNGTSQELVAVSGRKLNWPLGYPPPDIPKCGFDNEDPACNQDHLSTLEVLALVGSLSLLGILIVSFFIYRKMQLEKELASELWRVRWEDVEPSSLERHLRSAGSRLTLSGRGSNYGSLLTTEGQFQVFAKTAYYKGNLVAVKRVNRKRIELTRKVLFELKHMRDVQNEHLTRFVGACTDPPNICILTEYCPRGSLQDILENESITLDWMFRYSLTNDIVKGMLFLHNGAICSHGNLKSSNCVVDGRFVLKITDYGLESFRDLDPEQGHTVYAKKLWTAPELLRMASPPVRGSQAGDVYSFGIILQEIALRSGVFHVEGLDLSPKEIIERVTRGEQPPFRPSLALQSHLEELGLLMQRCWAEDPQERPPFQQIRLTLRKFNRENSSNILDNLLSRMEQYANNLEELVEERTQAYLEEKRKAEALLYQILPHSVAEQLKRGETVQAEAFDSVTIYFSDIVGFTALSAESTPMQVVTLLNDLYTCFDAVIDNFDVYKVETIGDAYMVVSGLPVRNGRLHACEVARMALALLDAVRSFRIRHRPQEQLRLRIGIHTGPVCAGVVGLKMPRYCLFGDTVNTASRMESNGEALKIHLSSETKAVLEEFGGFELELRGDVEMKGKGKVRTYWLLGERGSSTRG
#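 HEK293 cells stably expressing human Npr1 and cGMP GloSensor pGS-40F, loaded 2 h with 2% GloSensor reagent, given compound 30 min at room temperature. Luminescence read before and 20 min after 0.1 nM hNppA.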
# Hits are given with their value; 0 = inactive; ? = inconclusive; - = not tested or not shown. Unless noted, calls come from the whole dose curve; as a rule, active = well fitted curve in the direction sought with a large enough effect; inconclusive = small, poorly fitted or top-dose-only effect, or another doubt; inactive = no such curve, though single readings can be large; an effect the other way counts as inactive or inconclusive.
SMILES,HEK cytotox,Luciferase inh,3T3 cytotox,hNpr1 antagonist
CC1=C[C@@H](CN2CCN(CCO)CC2)[C@H](C(C)C)C[C@H]1Cc1nnc(-c2ccc([N+](=O)[O-])cc2)o1,?,0,?,0
CCCCCNC(=O)c1cc(-c2cccc(C(F)(F)F)c2)nc2c1cnn2C,0,-,0,-
COc1ccc(CN2CC(c3nc(Cc4cccnc4)no3)C2)c(OC)c1,?,0,15.8µM,?
Cc1ccc(C2(C(=O)N[C@@H]3COCC[C@@H]3OCc3ccccc3)CC2)cc1,44.7µM,0,?,0
CCOC(=O)[C@@H]1CN(C(=O)CC(C)(C)C)[C@H]2c3ccccc3O[C@@H]12,0,-,?,-
CN(CCc1ccccc1)CC[C@@H]1CC[C@H](O)[C@@H](C(=O)NC2CCCCC2)O1,0,0,0,0
CNC(=O)c1cccc(-c2cnc(Nc3ccc(F)c(Cl)c3)c3c2CCO3)c1,28µM,10µM,?,0
O=C(NC1CCCCC1)c1cn2cc(-c3ccccc3)sc2n1,63µM,-,?,-
O=C(NCCN1CCOCC1)c1noc(-c2ccccc2F)n1,0,0,0,0
Fc1ccc(-c2ccc3ncc(Nc4ccc5c(c4)OCO5)n3n2)cc1,79.4µM,0,?,0
O=C(NCc1ccccn1)c1cn2cc(-c3ccc(C(F)(F)F)cc3)sc2n1,0,-,0,-
CCOC(=O)c1ccccc1NC(=O)Cn1c(N2CCc3ccccc3C2)nc(C)cc1=O,0,0,0,0
CC1=C[C@@H](CNC2CCOCC2)[C@H](C(C)C)C[C@H]1Cc1nc2ccc(Cl)cc2[nH]1,?,0,100µM,0
CCCc1nnc(C[C@@H]2C[C@@H](C(C)C)[C@H](CNc3cccnc3)C=C2C)o1,89µM,0,25µM,0
CN(Cc1cc(C[C@@H]2C[C@H](NCc3ncc[nH]3)C2(C)C)no1)c1ccccc1,63.1µM,?,100µM,0
Cc1noc(C)c1-c1cc2c(cc(C)n2C)c(-c2ccccc2)n1,?,0,50.1µM,0
O=C(CCC[C@H]1NC[C@@H]2CC1CN(Cc1ccccc1)C2)NCCCc1ccccc1,?,0,?,0
CNC(=O)c1cc(C2CC2)nc2c1c(C1CCN(C(=O)COC)C1)nn2C (stereo unspecified),0,-,0,-
CNc1nccc(N2CCC(CC(=O)N3CCN(c4cccc(OC)c4)CC3)CC2)n1,25µM,0,?,?
COc1ccc2c(c1)OCC(CNC(=O)c1cnn3ccccc13)C2 (stereo unspecified),?,0,?,0
Cc1noc(C)c1[S+](=O)([O-])N1CCCC1C(=O)N1CCC(c2nc3ccncc3[nH]2)CC1 (stereo unspecified),0,-,0,-
COc1ccccc1-c1nccc2c(=O)cc(C3=CCOCC3)oc12,63.1µM,0,12.6µM,0
O=C(NC1CCCC1)C1CCCCN1Cc1ccc(-c2cccs2)cc1 (stereo unspecified),32µM,-,40µM,-
Cc1cc(OCC(=O)O)c(C)c2c1CC[C@@H]([C@H](C)C(=O)NCc1ccccc1)C2,0,0,79µM,0
COCCCNC(=O)CNC(=O)c1ccc(-c2cnc3ccccc3c2)cc1,79µM,-,0,-
SMILES,HEK cytotox,Luciferase inh,3T3 cytotox,hNpr1 antagonist
COc1cccc(N2C(=O)NC(=NC3CCCC3)C23CCCN(CCC(C)C)C3)c1 (stereo unspecified),?,-,32µM,-
OCCN1CCN(c2ccc(-c3nc(-c4cccc(C(F)(F)F)c4)no3)cn2)CC1,?,28.2µM,25.1µM,?
COc1ccc(CCc2nc3nccc(-c4ccc5c(c4)OCCCO5)n3n2)cc1OC,44.7µM,?,?,0
Cn1cc(-c2cn(C)c(=O)n3cc(CNc4ccccc4)nc23)cn1,0,?,?,0
COc1cccc(C(=O)N(C)Cc2ccc(F)cc2)c1,0,0,0,0
Cc1ccc(Cc2c(C)nc3c(C(=O)N4CCC(Cc5nncn5CC5CC5)CC4)cnn3c2C)cc1,?,0,?,0
COCCn1c(C)cnc1C1CCN(S(=O)(=O)c2cccc(F)c2)C1 (stereo unspecified),0,-,0,-
O=C1NC2(CCCN(C(=O)c3ccccc3F)C2)COc2ccccc21 (stereo unspecified),35µM,0,?,13µM
Cc1nc(CN2Cc3nc(-c4ccc5c(c4)OCO5)ccc3OCC2=O)cs1,?,0,?,0
CS(=O)(=O)c1ccc(CN2C[C@H](O)C[C@H]2c2nc(-c3ccc(F)cc3)no2)cc1,0,44.7µM,0,0
CCn1cc(S(=O)(=O)N2CC3(CCCCC3)CC2COc2ccc(OC)cc2)cn1 (stereo unspecified),32µM,-,?,-
O=c1cc(N2CCOCC2)oc2c(-c3ccccc3O)nccc12,0,0,?,0
COc1ccccc1-c1nc(C(=O)NC2CC2)n2ccncc12,?,0,56.2µM,0
COc1cccc(Nc2nc(-c3c(C)noc3C)cc3cc(CN(C)C)oc23)c1,45µM,0,45µM,0
CCC(=O)N1CCc2c(C(=O)Nc3ccc(N4CCOCC4)cc3)cccc21,0,0,0,0
Cc1cccc(C)c1CN1CC2(COCC1=O)CN(c1ccc(C(F)(F)F)cn1)C2,?,0,89.1µM,0
CC1=C[C@@H](CN2CCN(c3ncccn3)CC2)[C@H](C(C)C)C[C@H]1Cc1nnc(-c2ccc(N(C)C)cc2)o1,28.2µM,0,?,0
Cc1cccc(N(C)c2ccc3nnc(-c4cc(C#N)ccn4)n3n2)c1,?,0,?,?
CN(C)c1ccc2ncc(Nc3cc(F)cc(N4CCOCC4)c3)n2n1,?,?,?,0
COc1ccc(CN2CC3(CCN(C(=O)Nc4ccc(OC)c(OC)c4)CC3)C2=O)cc1,?,0,0,0
COc1ccc(C(=O)NC2CCCN(c3cc(-c4ccc(Cl)cc4)[nH]n3)C2)cc1 (stereo unspecified),?,?,35µM,0
COc1ccc(-c2ccc(C(=O)N3CCN(C(=O)c4ccccc4C)CC3)cc2)nn1,0,-,0,-
COCCN1Cc2nc(Nc3ccc(F)c(Cl)c3)ccc2OCC1=O,100µM,0,?,0
COc1ccc(N2CC3CCC(C2)N3CC(C)C)cc1,0,-,0,-
COc1cc2c(cc1OC)C(CNC(=O)C(C)C)N(C(=O)Nc1ccc(C)cc1)CC2 (stereo unspecified),?,0,?,0
O=C(NC1CCCc2c1cnn2-c1ccc(F)cc1F)c1c(F)cccc1Cl (stereo unspecified),35.5µM,0,?,?
COc1cc2nc(C)n(CC(=O)NC3CCCc4c3[nH]c3ccccc43)c(=O)c2cc1OC (stereo unspecified),?,0,?,0
O=C(Cc1c[nH]c2ncc(-c3cccc(O)c3)cc12)N1CCOCC1,?,0,?,0
Cn1ncc2c(C(=O)Nc3cccc(F)c3)cc(-c3ccc(C(F)(F)F)cc3)nc21,0,-,0,-

# Compound activity: PubChem BioAssay, National Center for Advancing Translational Sciences (NCATS)
